High-throughput results deposited in PubChem by National Center for Advancing Translational Sciences (NCATS).
Sfp PPTase inh: inhibitors of Bacillus subtilis Sfp phosphopantetheinyl transferase; Biochemical Sfp PPTase activity, qHTS; Potency, µM, without a hit: largest response in the series, negative = inhibition, most hits filed as inhibitors; 310,000 compounds, 3.5% hits;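 note: the enzyme is Sfp with the accession as filed and its product quenches rhodamine fluorescence; potency is the fitted concentration of half-maximal effect; 0% = enzyme reaction without inhibitor and -100% = no enzyme wells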
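Sfp 15 nM + cpd, 15 min RT; start w/ rhodamine-CoA 5 uM, BHQ-2-YbbR 12.5 uM (final); 50 mM Hepes pH 7.6, 10 mM MgCl2, 0.01% NP-40, 0.01% BSA; read 525/598 nm at 0 and 30 min.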
Tau fluor cs: counter-screen for tau fibril formation inhibitors; tau K18 P301L Alexa594 fluorescence, heparin fibrillization; 280,000 compounds, 0.93% hits; Potency, µM (highest dose often 57.7 µM), for inactives: at the highest dose activity change, negative = decrease; note: potency is the fitted concentration of half-maximal effect; nearly all actives have a fitted effect of over 55% in size
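Human K18 P301L tau (15 uM unlabeled plus 0.24 uM Alexa 594-labeled, final) in 100 mM sodium acetate pH 7 was mixed with compound and 20 uM heparin and incubated 6 hr at 37 C.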
Coupling enz: counter-screen for Giardia aldolase inhibitors: coupling enzyme system | coupling enzyme system counterscreen, AmpLite Red fluorescence | activity change, negative = inhibition, % at 58.2 µM, hits read low | 290,000 compounds, 0.67% hits | AID 2472; in the data active = activity change below about -30%
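Fluorescence at 525 nm excitation and 598 nm emission measured inhibition of the coupled detection system without aldolase. Compounds (at 57.5 uM final) were preincubated 10 min at room temperature with coupling enzyme reagent before a 20 min substrate/AmpLite Red step.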
Tau fibril FP: tau fibrillization inhibition (FP) | P10636 | K18 P301L tau heparin fibrillization, Alexa594 FP, 6 h | Potency, µM (doses to about 57.7 µM), for inactives: top-dose activity, negative = inhibition, most hits filed as inhibitors | 280,000 compounds, 0.39% hits; note: potency is the fitted concentration of half-maximal effect; nearly all actives have a fitted effect of over 55% in size
Target sequence (P10636 561-689 P618L limits assumed): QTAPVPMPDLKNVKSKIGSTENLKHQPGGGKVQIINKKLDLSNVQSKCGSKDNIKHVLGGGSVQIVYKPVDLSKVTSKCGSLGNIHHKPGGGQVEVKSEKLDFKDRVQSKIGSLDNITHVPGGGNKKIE
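Human K18 P301L fragment (15 uM unlabeled plus 0.24 uM Alexa 594-labeled) in 100 mM sodium acetate pH 7 with compound, aggregation induced by 20 uM heparin for 6 hr at 37 C. ThT (30 uM) added for 1 hr, then Alexa 594 FP read.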
Tau ThT inhib: tau fibrillization inhibition (ThT binding); Potency, µM (highest dose often 57.4 µM), inactives show top-dose activity, negative = inhibition, usual class: inhibitors; recombinant tau K18 P301L (four-repeat tau fragment), heparin-induced fibrillization, ThT fluorescence; AID 1460; 270,000 compounds, 2.1% hits; note: potency is the fitted concentration of half-maximal effect; nearly all actives have a fitted effect of over 55% in size
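Heparin-induced (20 uM) aggregation of recombinant human K18 P301L tau, 15 uM unlabeled with 0.24 uM labeled, pH 7 acetate buffer, 6 hr at 37 C with compound. Fibrils quantified by 30 uM ThT fluorescence after 1 hr ambient incubation.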
JMJD2E inh: JMJD2E (human) inhibition; Potency, µM (series often up to 57.1 µM), inactives show at the top dose activity change, negative = inhibition, actives largely listed as inhibitors; JMJD2E catalytic domain, FDH-coupled NADH fluorescence (FDH is formaldehyde dehydrogenase); 230,000 compounds, 1.6% hits; B2RXH2; active = well fitted inhibition curve with a large enough effect, not every such curve was filed as active; inconclusive = small, poorly fitted or top-dose-only effect, or another doubt; inactive = no such curve, though single readings can be large or run the other way;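 note: potency is the fitted concentration of half-maximal effect; 0% = wells with enzyme and -100% = buffer wells without enzyme; nearly all actives have a fitted effect of over 50% in size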
Target sequence (B2RXH2 1-337 limits assumed): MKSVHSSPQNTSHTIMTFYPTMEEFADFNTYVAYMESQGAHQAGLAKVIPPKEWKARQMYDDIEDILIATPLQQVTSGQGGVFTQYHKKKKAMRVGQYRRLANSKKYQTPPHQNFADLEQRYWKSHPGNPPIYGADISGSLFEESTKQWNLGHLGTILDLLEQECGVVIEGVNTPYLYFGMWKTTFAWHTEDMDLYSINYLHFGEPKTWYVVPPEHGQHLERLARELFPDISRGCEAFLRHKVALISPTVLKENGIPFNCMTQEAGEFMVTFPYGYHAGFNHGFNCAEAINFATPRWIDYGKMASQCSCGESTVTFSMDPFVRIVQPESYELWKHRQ
Active calls of the source: *; ? = inconclusive; / = no result given; [ ] = remark or other dose. In the library only some 5.3% were active in any assay of this set; here they are far more common. Unless noted, calls come from the whole dose curve; as a rule, active = well fitted curve in the direction sought with a large enough effect; inconclusive = small, poorly fitted or top-dose-only effect, or another doubt; inactive = no such curve, though single readings can be large; an effect the other way counts as inactive or inconclusive. Unless noted, % is set by controls: 0 for no effect and ±100 for the full control effect.

SMILES	Sfp PPTase inh	Tau fluor cs	Coupling enz	Tau fibril FP	Tau ThT inhib	JMJD2E inh
CCCCOc1ccc(Cc2n[nH]c(=S)n2N)cc1	3%	-2%	3	5%	3%	0%
O=C(c1ccncc1)N1CCC[C@@]2(CCN(c3cccc(-c4ccccc4)c3)C2)C1	-15%	/	-1	/	/	/
CCOC(=O)Cc1ccc(NC(=O)N2CCc3c(sc4c3CCCC4)C2c2ccc(F)cc2)cc1 (stereo not given)	/	-11%	/	-8%	-5%	/
N#CC1=C2SCN(c3ccc(F)cc3)CN2C(=O)CC1c1cccc(F)c1 (stereo not given)	1.4µM*	?	-14	?	16µM*	22µM*
CC(C)(C)Nc1oc(-c2ccccc2)nc1-c1ccccc1F	-2%	-25%	2	?	-13%	3%
CCc1nnc(NC(=O)c2sc3nc4cc(C)ccc4cc3c2N)s1	-11%	?	-4	-5%	2µM*	-7%
COc1ccc(NC(=O)N2CCCC3(CCN(S(C)(=O)=O)CC3)C2)cc1	12%	/	-2	/	/	/
CCc1ccc(NC(=O)c2ccc3nc(N)sc3c2)cc1	?	?	2	25µM*	?	-8%
O=C(CCSc1ccccc1)NCCSCc1ccco1	50µM*	-10%	-3	2%	-11%	-2%
N#Cc1c(SCC(=O)Nc2nncs2)sc2c(O)cc(=O)[nH]c12	14µM*	/	3	/	/	/
Cc1ccc(C2=NN=C(NC(=O)CSc3nc(C)cc(C)n3)SC2)cc1	40µM*	-18%	1	?	13µM*	2%
Cc1nc2cnc(N3CCOCC3)nc2n(Cc2ccc(F)cc2)c1=O	24%	/	0	/	/	/
Cc1ccccc1CC(=O)c1ccc(O)c(C)c1O	1%	?	-1	?	-16%	1%
O=C(CSc1ncnc2ccccc12)c1ccco1	20µM*	-19%	1	?	?	-29%
CC(=O)NC(=S)Nc1ccc([N+](=O)[O-])cc1C	-7%	1%	3	-3%	0%	7%
COc1cc(NC(=O)O[C@@H]2C(=O)c3cc(Br)ccc3O[C@H]2c2ccc3c(c2)OCO3)cc(OC)c1OC	0%	-19%	0	-5%	-9%	-5%
CC(=O)N=c1sc2nc3ccccc3nc2n1N(C(C)=O)C(C)=O	45µM*	-12%	-1	?	?	?
COc1ccc(CNc2oc(COc3ccc(Cl)cc3)nc2C#N)cc1	18%	?	0	2%	-16%	1%
O=c1c2ccccc2sn1-c1ccc(S(=O)(=O)N2CCCC2)cc1	3.2µM*	-16%	-3	?	11µM*	?
Cc1ccccc1C(=O)NCCCn1ccnc1	13%	/	-1	/	/	/
O=C(O)c1cc(=O)cc(C(=O)O)[nH]1	40µM*	13%	1	10%	8%	-8%
COc1cc(S(=O)(=O)Nc2c(C)cc(C)cc2C)ccc1Cl	56µM*	-21%	0	-9%	-10%	13%
CC(C)Cn1c(/C=C/c2ccco2)nc2ccccc21	35µM*	-10%	-2	-4%	?	?
O=S(=O)(c1cccs1)N1CN(Cc2ccco2)c2nc3ccccc3nc21	?	?	-12	?	22µM*	?
COc1cccc(NC(=O)CSc2nc(C)c(Cc3ccccc3)c(=O)[nH]2)c1	/	-17%	/	-2%	-12%	/
CC(=O)OCC1OC(C#CC(C)(C)C)C=CC1OC(C)=O (stereo not given)	?	-13%[11.6 µM]	-1	?	?	/
Cc1cccc(Oc2cc(NC(=O)c3ccccc3)cc([N+](=O)[O-])c2)c1	39%	7.1µM*[quencher]	-8	-9%	0%	-4%
